# Data taken from PubChem BioAssay AID651820 (National Center for Advancing Translational Sciences (NCATS), 2012).
# Hit rate of the full screen: of about 340,000 compounds, about 12,000 (3.5%) were called active. Not shown: some 18% with an inconclusive outcome. Shown is part of a subset that was picked to be rich in actives. A number with no mark means an inactive call. Calls come from the whole dose curve; as a rule, active = well fitted inhibition curve with a large enough effect; inconclusive = small, poorly fitted or top-dose-only effect, or another doubt; inactive = no such curve, though single readings can be large or run the other way.
# Experiment: qHTS Assay for Inhibitors of Hepatitis C Virus (HCV)
# Settings: Huh7.5.1 HCVcc-Cre infection, luciferase reporter, 44 h; series mostly up to 41.8 µM; activity change, negative = inhibition: at the top concentration
# Method in brief: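 Antiviral activity was scored by luciferase reporter output from cells infected with HCVcc-Cre (~0.5 moi) in presence of compound, 44 h infection period, cells seeded 1,000/well 4 h prior.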
# % is set by controls: 0 for no effect and ±100 for the full control effect; potency is the fitted concentration of half-maximal effect.
Structure (SMILES),"activity change, negative = inhibition [%]",Potency
Cc1ccc2c(c1)C1CN(C)CCC1N2C(=S)Nc1ccc(Cl)cc1Cl (stereo not given),–,14.1 µM (active)
Cc1ccccc1-c1cc(C(=O)NCc2cccs2)n(CC2CC(c3cccnc3)=NO2)n1 (stereo not given),-8.14,–
CCc1ccc(-n2c(SCc3cc(=O)n4cc(Br)ccc4n3)nc3[nH]ncc3c2=O)cc1,–,10 µM (active)
CCCS(=O)(=O)N1CCC(CCOc2ccccc2)(C(=O)OCC)CC1,-7.6,–
O=C(Nc1ccc2nc3n(c(=O)c2c1)CCCC3)c1ccc(Cl)nc1,-17.7,–
Cc1c(NC(=O)CN(C)CC(=O)Nc2ccc(F)c(F)c2F)c(=O)n(-c2ccccc2)n1C,2.52,–
CN[C@H](C(=O)NC[C@H]1O[C@@H](n2cnc3c(N)ncnc32)[C@H](O)[C@@H]1O)[C@@H](C)OCc1ccccc1,49.9,–
CCOc1ccccc1C(=O)NCCCn1ccnc1,31.5,–
CC(=O)c1sc(NC(=O)CCCOc2ccccc2C)nc1C,-14.9,–
O=C(NC(=S)Nc1ccc(S(=O)(=O)N2CCOCC2)cc1)c1ccccc1[N+](=O)[O-],4.14,–
CCC1CCCCN1CCCNC(=O)Cn1nc(-c2ccccc2)ccc1=O (stereo not given),5.92,–
CC(C)c1cc(C(=O)O)n[nH]1,13.7,–
CCOC(=O)c1cnc2nc(SCc3ccccc3Cl)[nH]n2c1=O,4.2,–
Cc1ccc(C)c(S(=O)(=O)N(C)c2ccc(OC(=O)C3CCN(C(=O)c4ccc(F)cc4)CC3)cc2)c1,11.6,–
O=C(OCC(=O)N1CCCCCC1)c1ccc(Br)c(S(=O)(=O)N2CCOCC2)c1,-0.643,–
COc1ccc(Cl)cc1C(=O)NCC#N,-16,–
CCCCNS(=O)(=O)CCNCc1ccccc1OC,5.73,–
CC/C(=C(/c1ccccc1)c1ccc(OCC[N+](C)(C)C)cc1)c1ccccc1,3.46,–
O=C(COC(=O)c1n[nH]c2ccccc12)Nc1ccccc1Br,-0.82,–
CC(Oc1ccc2c(-c3ccccc3)cc(=O)oc2c1)C(=O)NC(Cc1c[nH]c2ccccc12)C(=O)O (stereo not given),-1.82,–
COc1ccc(OC)c(NC(=O)c2ccc3c(c2)C(=O)N(c2ccc(OC(C)=O)cc2)C3=O)c1,10.5,–
CC(=O)OC1CCC2(C)C(=CCC3C4CC(=O)N(O)C(=O)C4(C)CCC32)C1 (stereo not given),11.9,–
Cn1c(=O)[nH]c2c(c(C(=O)O)nn2C)c1=O,7.31,–
O=C(NCC1CCCO1)c1cc2c(s1)CCCC2 (stereo not given),-18.7,–
O=C(O)c1ccccc1N=N/C(=N/Nc1cc(S(=O)(=O)O)ccc1O)c1ccccc1,3.51,–

Structure (SMILES),"activity change, negative = inhibition [%]",Potency
O=C(COC(=O)CCOc1ccccc1)Nc1cc(S(=O)(=O)N2CCCCC2)ccc1Cl,22.5,–
O=C(Nn1c(-c2ccccc2)nc2ccccc2c1=O)c1ccc([N+](=O)[O-])cc1,0.828,–
O=C(NCc1ccccc1Cl)C1CCCO1 (stereo not given),18.6,–
COc1ccc(CCN2C(=O)C(C)=C(C)C2=O)cc1OC,-11,–
Cc1[nH]c(=O)c(C(=O)/C=C/c2ccccc2)c2c1CCCC2,–,14.1 µM (active)
COc1ccccc1OCc1ccc(C(=O)N2CCN(C)CC2)o1,10.2,–
CC1CCCCC1NCC(=O)Nc1ccccc1C(=O)Nc1ccccc1 (stereo not given),–,0.891 µM (active)
O=C(Nc1ccc(CSc2ccccc2)cc1)c1ccc(CN2CCOCC2)cc1,–,3.16 µM (active)
COc1ccc(CCNC2=C(Cl)C(=O)N(Cc3ccccc3)C2=O)cc1OC,–,12.6 µM (active)
Cc1c(C(=O)Nc2ccccc2)sc2nc3n(c(=O)c12)CCCCC3,2.42,–
CCC1(C)Cc2c(sc3nnn(CC(=O)Nc4ccc(Cl)cc4)c(=O)c23)CO1 (stereo not given),–,11.2 µM (active)
CC(C)(C)C(=O)OCc1nc(-c2ccc(O)c(O)c2)cs1,-67.3,–
O=C(c1ccccc1[N+](=O)[O-])N1CCC2(CC1)OCCO2,17.8,–
Cc1ccc(N2CC(C(=O)Nc3cc(Cl)ccc3-n3cncn3)CC2=O)cc1 (stereo not given),8.85,–
COc1ccc(C(=O)OCC(=O)Nc2ccc3[nH]c(=O)[nH]c3c2)c(OC)c1OC,-8.43,–
Oc1c(C(c2ccccn2)N2CCOCC2)ccc2cccnc12 (stereo not given),–,3.55 µM (active)
Cc1cccc(C(=O)NCCCN(C)CCCNC(=O)c2cccc(C)c2)c1,-16.5,–
CSc1nc(C)cc(SC(C(C)=O)C(=O)Nc2ccccc2)n1 (stereo not given),21.8,–
CCC(C)N(C(=O)CSc1nnnn1-c1ccccc1OC)C1CCS(=O)(=O)C1 (stereo not given),-3.37,–
Cc1ccsc1C(=O)NNC(=O)COc1ccc(Br)cc1,19.3,–
Oc1ccc(/C=N/Nc2ccc(C(F)(F)F)cn2)cc1O,–,3.55 µM (active)
Cc1ccc(NC(=O)CCC(=O)N2CCC(c3ccccc3)=N2)cc1S(=O)(=O)N1CCCCC1,13.3,–
CCC(C)(C)n1nnnc1C(c1cccs1)N1CCN(c2nc3ccccc3s2)CC1 (stereo not given),–,10 µM (active)
COC(=O)c1sccc1NC(=O)c1cc(OC)c(OC)c(OC)c1,-10.6,–
COc1ccc2nc(NC(=O)c3ccc(Br)s3)sc2c1,-20.9,–

Structure (SMILES),"activity change, negative = inhibition [%]",Potency
COc1ccccc1C(=O)COC(=O)COc1ccc(C#N)cc1,12.2,–
CC[C@@H]1CCCCc2ccccc2[C@@H](C(=O)C[C@H](O)CC(C)=O)OC1=O,14.1,–
COc1ccc(CCNC(=O)c2ccccc2-c2ccccc2C(=O)O)cc1OC,-12.3,–
COc1ccc(NS(=O)(=O)c2cc(NC(=O)COc3ccccc3F)ccc2OC)cc1,–,11.2 µM (active)
Cn1c(Cc2cccc3ccccc23)nnc1SCC(=O)N1CCN(c2cccc(Cl)c2)CC1,–,3.98 µM (active)
COC(=O)c1cc(C(=O)CSc2nc(C)cc(C)n2)ccc1O,8.38,–
COc1ccccc1C(=O)Nc1ccc(OCC(=O)N2CCCCC2)cc1,9.06,–
Cc1ccc(NC(=O)CN(C)C(=O)c2cccc(S(=O)(=O)N3CCCC3)c2)cc1,3.18,–
Cc1ccc(NC(=O)COC(=O)C2CC2)cc1S(=O)(=O)N1CCOCC1,11,–
COc1ccc(CC(=O)N/N=C(\C)c2ccccn2)cc1,-28.1,–
Cc1cn(C2CC(O)C(CO)O2)c(=O)n(CCCc2ccccc2)c1=O (stereo not given),34.1,–
COc1ccc(C(=O)Nc2ccc(CN3CCOCC3)cc2)cc1,3.24,–
Cn1c(=O)[nH]c(=O)c2c1nc(Br)n2CCCCSc1nc2ccccc2o1,–,12.6 µM (active)
O=C1NCCn2nc3ccccc3c21,-0.139,–
OC(c1ccc(Cl)cc1)C(CN1CCOCC1)c1ccccc1 (stereo not given),12.9,–
O=[N+]([O-])c1cccc(C=NN=Cc2ccccc2O)c1,-9.27,–
Nc1ncnc2c1ncn2[C@@H]1O[C@H](CNCc2cccn2-c2nccs2)[C@@H](O)[C@H]1O,7.72,–
C(#CCN1CCOCC1)CCCN1CCOCC1,2.92,–
Cc1noc(C)c1S(=O)(=O)N(C)C[C@H]1Oc2ccc(NC(=O)C3CCCCC3)cc2C(=O)N([C@H](C)CO)C[C@@H]1C,-2.1,–
O=C(COc1ccc(Cl)cc1)N1CCN(S(=O)(=O)c2ccc(Cl)cc2)CC1,7.75,–
Cc1cc2nc(C(F)(F)F)cc(-c3cccs3)n2n1,1.28,–
CCOC(=O)CCCCCC(=O)Nc1ccc2c(c1)CC(=O)N([C@@H](C)CO)C[C@H](C)[C@@H](CN(C)Cc1ccccc1)O2,0.684,–
Cc1ccc(C(=O)NCC(=O)NC2CC2)cc1,15.4,–
COc1ccc(C(=O)COC(=O)c2c(C)noc2C)cc1Cl,-8.16,–
O=C1CSc2ccc(C(=O)NCc3ccccn3)cc2N1,28.3,–

Structure (SMILES),"activity change, negative = inhibition [%]",Potency
O=C(COC(=O)Cc1ccccc1F)NCCc1ccccc1,-2.44,–
COc1ccc2[nH]c3ccc(OC)cc3c2c1,–,25.1 µM (active)
CCOC(=O)C1(Cc2cccc(OC)c2)CCN(Cc2csc(C(C)=O)c2)CC1,–,22.4 µM (active)
CSc1nc(-c2ccccc2)nc(C(Cl)Cl)n1,–,3.98 µM (active)
COc1ccccc1CCC(=O)NNC(=O)c1ccncc1,0.729,–
CC(C)Cc1nnc(N)s1,35.4,–
CC(OC(=O)c1c(F)cccc1F)C(=O)NCCC1=CCCCC1 (stereo not given),4.45,–
O=C(Cn1cnc2ccccc2c1=O)Nc1cccc(S(=O)(=O)N2CCCCC2)c1,–,11.2 µM (active)
Cc1ccnc(SCCn2c(Br)nc3c2c(=O)[nH]c(=O)n3C)n1,-9.01,–
COc1cccc(NS(=O)(=O)c2ccc(-c3coc(C)n3)cc2)c1,-9.58,–
COc1ccc(NC(=O)CN(C)C(=O)/C=C/c2cn(Cc3ccccc3)nc2-c2cccnc2)cc1,3.26,–
COc1cc(OC)cc(C(=O)NNC(=O)CNC(=O)c2ccc(Br)o2)c1,10.2,–
COc1ccc(NS(=O)(=O)c2ccc(C)c(C(=O)NCC(c3cccs3)N3CCOCC3)c2)cc1 (stereo not given),8.78,–
CCCCn1c(N)c(N(CC(C)C)C(=O)c2cccc(S(=O)(=O)N3CC(C)OC(C)C3)c2)c(=O)[nH]c1=O (stereo not given),-10.1,–
Cc1cccc(CC2(O)C(=O)Nc3ccccc32)n1 (stereo not given),4.09,–
Cc1cc(C(=O)N/N=C/c2ccc(N3CCOCC3)cc2)c(C)o1,-11.3,–
CCOC(=O)C1=C(c2ccccc2)NC(=O)NC1c1cc(OC)c(OC)cc1OC (stereo not given),20.3,–
CCOC(=O)/C=C/c1ccc(C(F)(F)F)cc1S(=O)(=O)NC(C)(C)C,4.83,–
CCC(=O)Nc1ccc(C(=O)N2CCN(C(=O)c3ccco3)CC2)cc1,-5.83,–
NC(=O)C1(Nc2ccccc2Cl)CCCC1,-11.2,–
O=C(NCc1cccs1)C1CCN(S(=O)(=O)c2ccc(Cl)cc2)CC1,-19.5,–
C=CC[C@H](CC(=O)NCCO)C(=O)N[C@@H](COC(=O)[C@@H](CC=C)Cc1ccc(F)cc1)Cc1c[nH]c2ccccc12,-1.64,–
O=C(COC(=O)c1cccc(Cl)c1)NC(=O)NCc1ccccc1,9.11,–
Cc1ccc([C@@H]2CC=C(C(=O)O)[C@H](c3cccc(Cl)c3)N2S(=O)(=O)c2ccc(C)cc2)cc1,23.6,–
CCNS(=O)(=O)c1ccc(CCC(=O)N2CCN(c3ccc(OC)cc3)CC2)cc1,-29.2,–
